Inconclusive results are not listed. Where a call stands in place of a potency, no number is given. Active and inactive are the calls of the source. Calls follow the shape of the dose curve; as a rule, active = well fitted inhibition curve with a large enough effect; inconclusive = small, poorly fitted or top-dose-only effect; inactive = flat fitted curve, though single readings scatter.
Potency is read from the fitted curve at half-maximal effect.

For one test, the system named is JCK. In words: qHTS profiling for inhibitors of Plasmodium falciparum proliferation (AID 504749). Also: nearly all actives have a fitted effect of over 60% in size. The following applies: P. falciparum in erythrocytes, SYBR Green DNA, 72 h; series mostly up to 28.7 µM. The essentials:
(§1)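 Fluorescence of SYBR Green-bound parasite DNA, read at 485/535 nm, served as the growth measure. Infected erythrocytes were cultured with compound 72 h; artemisinin (0.29 uM) and DMSO wells defined the normalization range.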
For orientation: In qHTS, concentration-response curves come from the screen itself.
Turning to `CO/N=C(/C(=O)N[C@@H]1C(=O)N2C(C(=O)O)=CCS[C@H]12)c1csc(N)n1`, the Potency result was “inactive”.

Turning to `Cc1cc(CC(C)CC(C)(C)C)n(O)c(=O)c1` (stereo unspecified), the Potency was 11.2 µM (active).

For `CC1CCC(C(C)C)C(OC(=O)c2ccccc2O)C1` (stereo unspecified), the Potency entry is “inactive”.

For the compound `CO[C@@H]1[C@@H](OC2OC(C)C(OC3CC(C)(O)C(OC(=O)CC(C)C)C(C)O3)C(N(C)C)C2O)[C@@H](CC=O)C[C@@H](C)C(=O)/C=C\C2O[C@H]2C[C@@H](C)OC(=O)C[C@H]1OC(C)=O` (stereo partly specified), the Potency result is “inactive”.

As to `CCC(=O)O[C@@H](OP(=O)(CCCCc1ccccc1)CC(=O)N1C[C@H](C2CCCCC2)C[C@H]1C(=O)O)C(C)C` (stereo partly specified), the Potency result was “inactive”.

Turning to `CC(=O)O[C@@]12CO[C@@H]1C[C@H](O)[C@@]1(C)C(=O)[C@H](O)C3=C(C)[C@@H](OC(=O)C(O)[C@@H](NC(=O)OC(C)(C)C)c4ccccc4)C[C@@](O)([C@@H](OC(=O)c4ccccc4)[C@H]21)C3(C)C` (stereo partly specified), the Potency entry is “inactive”.

Turning to `CC1(C)S[C@@H]2[C@H](NC(=O)COc3ccccc3)C(=O)N2[C@H]1C(=O)O`, the Potency result was “inactive”.

Take `CCN1/C(=C/C=C/C=C/c2sc3ccccc3[n+]2CC)Sc2ccccc21`: the Potency was 11.2 µM (active).

For `O=NCc1ccc([N+](=O)[O-])o1`, the Potency entry was “inactive”.

A further test has as its system N140. The test is described as above. The following applies: P. falciparum in erythrocytes, SYBR Green DNA, 72 h; series mostly up to 28.7 µM. The essentials: as §1
As for `CO/N=C(/C(=O)N[C@@H]1C(=O)N2C(C(=O)O)=CCS[C@H]12)c1csc(N)n1`, the Potency result is “inactive”.

In the case of `Cc1cc(CC(C)CC(C)(C)C)n(O)c(=O)c1` (stereo unspecified), the Potency is 1 µM (active).

On to `CC1CCC(C(C)C)C(OC(=O)c2ccccc2O)C1` (stereo unspecified), for which the Potency result was “inactive”.

As for `CO[C@@H]1[C@@H](OC2OC(C)C(OC3CC(C)(O)C(OC(=O)CC(C)C)C(C)O3)C(N(C)C)C2O)[C@@H](CC=O)C[C@@H](C)C(=O)/C=C\C2O[C@H]2C[C@@H](C)OC(=O)C[C@H]1OC(C)=O` (stereo partly specified), the Potency is 8.91 µM (active).

Take `CCC(=O)O[C@@H](OP(=O)(CCCCc1ccccc1)CC(=O)N1C[C@H](C2CCCCC2)C[C@H]1C(=O)O)C(C)C` (stereo partly specified): the Potency result is “inactive”.

Consider `CC(=O)O[C@@]12CO[C@@H]1C[C@H](O)[C@@]1(C)C(=O)[C@H](O)C3=C(C)[C@@H](OC(=O)C(O)[C@@H](NC(=O)OC(C)(C)C)c4ccccc4)C[C@@](O)([C@@H](OC(=O)c4ccccc4)[C@H]21)C3(C)C` (stereo partly specified), for which the Potency is 0.0891 µM (active).

Turning to `CC1(C)S[C@@H]2[C@H](NC(=O)COc3ccccc3)C(=O)N2[C@H]1C(=O)O`, the Potency result is “inactive”.

As to `CCN1/C(=C/C=C/C=C/c2sc3ccccc3[n+]2CC)Sc2ccccc21`, the Potency was 5.62 µM (active).

The next test relates to P93_24. The description is as above. The following applies: P. falciparum in erythrocytes, SYBR Green DNA, 72 h; series mostly up to 28.7 µM. In outline:
as §1
Regarding `CO/N=C(/C(=O)N[C@@H]1C(=O)N2C(C(=O)O)=CCS[C@H]12)c1csc(N)n1`, the Potency entry was “inactive”.

Turning to `Cc1cc(CC(C)CC(C)(C)C)n(O)c(=O)c1` (stereo unspecified), the Potency is 2.24 µM (active).

Take `CC1CCC(C(C)C)C(OC(=O)c2ccccc2O)C1` (stereo unspecified): the Potency entry was “inactive”.

In the case of `CO[C@@H]1[C@@H](OC2OC(C)C(OC3CC(C)(O)C(OC(=O)CC(C)C)C(C)O3)C(N(C)C)C2O)[C@@H](CC=O)C[C@@H](C)C(=O)/C=C\C2O[C@H]2C[C@@H](C)OC(=O)C[C@H]1OC(C)=O` (stereo partly specified), the Potency was 8.91 µM (active).

Turning to `CC(=O)O[C@@]12CO[C@@H]1C[C@H](O)[C@@]1(C)C(=O)[C@H](O)C3=C(C)[C@@H](OC(=O)C(O)[C@@H](NC(=O)OC(C)(C)C)c4ccccc4)C[C@@](O)([C@@H](OC(=O)c4ccccc4)[C@H]21)C3(C)C` (stereo partly specified), the Potency was 0.0562 µM (active).

As for `CC1(C)S[C@@H]2[C@H](NC(=O)COc3ccccc3)C(=O)N2[C@H]1C(=O)O`, the Potency entry was “inactive”.

As to `CCN1/C(=C/C=C/C=C/c2sc3ccccc3[n+]2CC)Sc2ccccc21`, the Potency is 3.55 µM (active).

A further test deals with P94_40. The description is as above. The following applies: P. falciparum in erythrocytes, SYBR Green DNA, 72 h; series mostly up to 28.7 µM. The essentials: as §1
Consider `CO/N=C(/C(=O)N[C@@H]1C(=O)N2C(C(=O)O)=CCS[C@H]12)c1csc(N)n1`, for which the Potency result was “inactive”.

Turning to `Cc1cc(CC(C)CC(C)(C)C)n(O)c(=O)c1` (stereo unspecified), the Potency is 2.82 µM (active).

Take `CC1CCC(C(C)C)C(OC(=O)c2ccccc2O)C1` (stereo unspecified): the Potency result was “inactive”.

With `CO[C@@H]1[C@@H](OC2OC(C)C(OC3CC(C)(O)C(OC(=O)CC(C)C)C(C)O3)C(N(C)C)C2O)[C@@H](CC=O)C[C@@H](C)C(=O)/C=C\C2O[C@H]2C[C@@H](C)OC(=O)C[C@H]1OC(C)=O` (stereo partly specified), the Potency is 8.91 µM (active).

Regarding `CCC(=O)O[C@@H](OP(=O)(CCCCc1ccccc1)CC(=O)N1C[C@H](C2CCCCC2)C[C@H]1C(=O)O)C(C)C` (stereo partly specified), the Potency entry was “inactive”.

As for `CC(=O)O[C@@]12CO[C@@H]1C[C@H](O)[C@@]1(C)C(=O)[C@H](O)C3=C(C)[C@@H](OC(=O)C(O)[C@@H](NC(=O)OC(C)(C)C)c4ccccc4)C[C@@](O)([C@@H](OC(=O)c4ccccc4)[C@H]21)C3(C)C` (stereo partly specified), the Potency was 0.0355 µM (active).

`CC1(C)S[C@@H]2[C@H](NC(=O)COc3ccccc3)C(=O)N2[C@H]1C(=O)O`: the Potency result is “inactive”.

As to `CCN1/C(=C/C=C/C=C/c2sc3ccccc3[n+]2CC)Sc2ccccc21`, the Potency is 3.98 µM (active).

In a further test the test system is PAD. The test is described as above. The following applies: P. falciparum in erythrocytes, SYBR Green DNA, 72 h; series mostly up to 28.7 µM. The essentials:
as §1
On to `CO/N=C(/C(=O)N[C@@H]1C(=O)N2C(C(=O)O)=CCS[C@H]12)c1csc(N)n1`, for which the Potency result is “inactive”.

Consider `Cc1cc(CC(C)CC(C)(C)C)n(O)c(=O)c1` (stereo unspecified), for which the Potency was 2.82 µM (active).

As to `CC1CCC(C(C)C)C(OC(=O)c2ccccc2O)C1` (stereo unspecified), the Potency result was “inactive”.

Turning to `CC(C)(CO)C(O)C(=O)NCCCC(=O)O` (stereo unspecified), the Potency result was “inactive”.

For the compound `CO[C@@H]1[C@@H](OC2OC(C)C(OC3CC(C)(O)C(OC(=O)CC(C)C)C(C)O3)C(N(C)C)C2O)[C@@H](CC=O)C[C@@H](C)C(=O)/C=C\C2O[C@H]2C[C@@H](C)OC(=O)C[C@H]1OC(C)=O` (stereo partly specified), the Potency is 11.2 µM (active).

For `CCC(=O)O[C@@H](OP(=O)(CCCCc1ccccc1)CC(=O)N1C[C@H](C2CCCCC2)C[C@H]1C(=O)O)C(C)C` (stereo partly specified), the Potency entry was “inactive”.

In the case of `CC(=O)O[C@@]12CO[C@@H]1C[C@H](O)[C@@]1(C)C(=O)[C@H](O)C3=C(C)[C@@H](OC(=O)C(O)[C@@H](NC(=O)OC(C)(C)C)c4ccccc4)C[C@@](O)([C@@H](OC(=O)c4ccccc4)[C@H]21)C3(C)C` (stereo partly specified), the Potency was 0.126 µM (active).

Consider `CC1(C)S[C@@H]2[C@H](NC(=O)COc3ccccc3)C(=O)N2[C@H]1C(=O)O`, for which the Potency entry was “inactive”.

`CCN1/C(=C/C=C/C=C/c2sc3ccccc3[n+]2CC)Sc2ccccc21`: the Potency was 5.01 µM (active).
